From PubChem BioAssay AID485344 (National Center for Advancing Translational Sciences (NCATS), 2010)
Out of some 340,000 compounds screened, about 6,900 (2%) were called active. This excerpt belongs to a sample that is enriched for actives. Values without a mark were called inactive. No stated cut-off is given here; in the data, active means inhibition above about 30%; inactive means below that, where a call was filed.

Molecular target: D(2) dopamine receptor (Homo sapiens) (UniProt P14416)
Test: HTS Assay for Allosteric Antagonists of the Human D2 Dopamine Receptor: Primary Screen for Antagonists; further: 0% is about no effect
Conditions: HEK293 TREx D2 cells, calcium flux, dopamine EC80; at 10 µM; hits give high values
Method in brief: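 Measurement of antagonist activity uses fluorescent calcium dye in inducible HEK293 T-REx D2 cells: 10 s baseline, compound addition with 180 s read, EC80 dopamine addition with a further 180 s read.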

D(2) dopamine receptor (Homo sapiens), sequence (P14416 whole entry, looked up): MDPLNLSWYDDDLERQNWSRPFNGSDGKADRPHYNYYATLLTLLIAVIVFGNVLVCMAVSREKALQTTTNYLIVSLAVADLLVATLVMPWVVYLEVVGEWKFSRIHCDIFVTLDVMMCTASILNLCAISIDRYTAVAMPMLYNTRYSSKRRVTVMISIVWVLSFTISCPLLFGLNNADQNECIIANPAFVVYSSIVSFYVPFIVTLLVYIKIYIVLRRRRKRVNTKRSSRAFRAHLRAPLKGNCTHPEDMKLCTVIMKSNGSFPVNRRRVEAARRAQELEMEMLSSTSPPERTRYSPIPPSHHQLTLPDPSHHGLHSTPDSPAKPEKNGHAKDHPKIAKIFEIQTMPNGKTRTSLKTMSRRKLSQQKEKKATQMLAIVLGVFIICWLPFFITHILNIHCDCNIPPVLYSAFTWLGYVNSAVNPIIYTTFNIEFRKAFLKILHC

SMILES	inhibition
CC1(C)CC(=O)C=C(c2ccc(Cl)c(C(F)(F)F)c2)C1	4.19%
CC(C)(C)C(=O)CCN1C(=O)C2(OCCO2)c2ccccc21	-2.06%
O=C(c1ccccc1)c1ccc(OCC(O)CN2CCCC2)cc1 (stereo unspecified)	71.8% (active)
O=S(=O)(Nc1ccc(-n2cnnn2)cc1)c1ccc(Cl)cc1	-3.4%
O=C(Cc1cccs1)N(CC1CCCO1)C1(C(=O)NC2CCCCC2)CCCCC1 (stereo unspecified)	34% (active)
CN1CCN(/N=C/c2ccc(-c3ccc([N+](=O)[O-])cc3)o2)CC1	11.1%
Nc1nnc(SCC(=O)NCC(=O)Nc2ccc(F)c(F)c2F)s1	17.4%
CCN(CC)S(=O)(=O)c1ccc2[nH]c(=O)cc(C(=O)N(C)C3CCS(=O)(=O)C3)c2c1 (stereo unspecified)	-4.37%
CCCCc1ccc(NS(=O)(=O)c2cccc(C(=O)N3CCCN(C)CC3)c2)cc1	16.6%
COc1ccc([C@@H]2[C@@H]3C(=O)N(C(C)(C)C)C(=O)[C@@H]3[C@]3(Cc4ccccc4)C(=O)N(c4cccc(Br)c4)C(=O)N23)cc1	-3.44%
CCCCC(=O)NNC(=S)NC(=O)C(c1ccccc1)c1ccccc1	40.2% (active)
O=C(Cc1ccccc1)NCc1ccc(F)cc1	7.68%
O=C(Cn1cc(-c2nnnn2-c2ccc(Cl)cc2)c(=O)c2ccccc21)c1ccccc1	-5.55%
CC1CCCCN1C(=O)CCS(=O)(=O)Cc1ccccc1 (stereo unspecified)	3.72%
CC1CCCN(CC(=O)Nc2cc(Cl)ccc2Oc2ccccc2)C1 (stereo unspecified)	-9.74%
Cc1csc(SCC(=O)N(c2ccccc2)C(C)C)n1	-0.577%
CC(=O)c1c(C)[nH]c(C(=O)OCC(=O)Nc2c(C)cccc2C)c1C	-33.4%
Cc1n[nH]c(=O)c2c(NC(=O)COC(=O)c3ncc(Cl)c(Cl)c3Cl)oc(C)c12	-6.33%
CCOc1ccccc1NC(=O)CCS(=O)(=O)c1cccc2nsnc12	4.79%

SMILES	inhibition
CC(C)(C)C(=O)c1cnc(Nc2ccccc2)s1	32.1% (active)
O=C(CCCc1ccccc1)NCc1ccccc1	7.76%
NC(=O)CSc1c[nH]c2ccccc12	-9.76%
CCOc1ccc(-c2nc(N)ncc2-c2ccccc2OC)c(O)c1	34.9% (active)
CC1CCCC(NC(=O)c2cc(S(=O)(=O)N3CCCCC3)ccc2Cl)C1C (stereo unspecified)	-4.83%
Cc1ccc2oc(=O)c3cnn(CC(=O)N4CCCCCC4)c3c2c1	-0.561%
COc1cc2c(cc1OC)CN(C(C)C(=O)Nc1cccc(S(=O)(=O)N3CCOCC3)c1)CC2 (stereo unspecified)	15.6%
CCc1cccc(C)c1NC(=O)COC(=O)CC1CCCC1	-13.9%
COc1ccc(Cl)cc1NC(=O)CNc1ccccc1F	0.751%
Cc1nnc(SCC(=O)NNC(=O)c2ccc(Cl)cc2)n1CC1CCCO1 (stereo unspecified)	-10.1%
Cc1ccc(S(=O)(=O)N2CCOCC2)cc1C(=O)Nc1ccccc1N1CCCC1	3.22%
COc1ccc(S(=O)(=O)N2CCOCC2)cc1NC(=O)CC1CC2CCC1C2 (stereo unspecified)	-10.8%
CCN(C(=O)COC(=O)Cc1c(F)cccc1Cl)c1c(N)n(Cc2ccccc2)c(=O)[nH]c1=O	4.82%
Cc1cc(C)cc(NC(=S)NCc2ccc(F)cc2)c1	17.7%
C[C@H](NC(=O)c1ccccc1)C(=O)OCC(=O)c1c[nH]c2ccccc12	-14%
COC(=O)c1ccc(-c2c(-c3ccccc3)ncc3cc(OC)c(OC)cc23)cc1	-1.67%
COc1ccc(N2CCN(Cc3ccc(Br)s3)CC2)cc1	-12.7%
CCOC(=O)C1CCCN(Cc2nc(N)nc(Nc3ccc(C)cc3)n2)C1 (stereo unspecified)	12.9%
OCCC#Cc1ccc(CN2CCN(Cc3ccsc3)C(CCO)C2)cc1 (stereo unspecified)	6.27%

SMILES	inhibition
CCOc1ccc(Br)cc1S(=O)(=O)N1CCC(C(=O)O)CC1	39.3% (active)
COC(=O)Cc1ccc(OC(=O)C2CCN(S(=O)(=O)c3ccc(OC)c(OC)c3)CC2)cc1	-7.28%
CCCCN(C(=O)C1=NN(c2cc(C)ccc2C)C(=O)CC1)c1c(N)n(CCC)c(=O)[nH]c1=O	-7.61%
COc1ccccc1C(=O)NCCC(=O)NC(C)CCc1ccccc1 (stereo unspecified)	3.51%
COc1ccccc1-c1nn(Cc2ccccc2)cc1C(=O)N1CCN(c2ncccn2)CC1	-14.3%
CCn1cc(C(=O)N2CCN(Cc3ccc4c(c3)OCO4)CC2)c2cc(OC)c(OC)cc2c1=O	32.8% (active)
CCOc1ccc(S(=O)(=O)N2CCC(C(=O)NCC(=O)Nc3cccc(Cl)c3C)CC2)cc1	0.735%
O=C(O)CN1c2cccc3cccc(c23)S1(=O)=O	14.3%
CC1Cc2ccccc2N1C(=O)c1cc2sccc2n1Cc1ccccc1 (stereo unspecified)	8.45%
COc1cccc(CNC(=O)COC(=O)CN2C(=O)NC3(CCCCC3C)C2=O)c1 (stereo unspecified)	4.18%
CC(C)C[C@H](NC(=O)C1CCC(CNC(=O)[C@@H]2CCCN2C(=O)OC(C)(C)C)CC1)C(=O)O (stereo partly specified)	-15.8%
CNCC(O)c1ccc(O)c(O)c1 (stereo unspecified)	84.7% (active)
CCc1ccc(CNC(=O)C2CCCN(c3nc4ccccc4o3)C2)cc1 (stereo unspecified)	39.6% (active)
CCOc1ccccc1C1NC(=O)NC(C)=C1C(=O)OCc1ccco1 (stereo unspecified)	-14.9%
CCC(C)NC(=O)c1ccc(NC(=O)CC2SC(N3CCCCC3)=NC2=O)cc1 (stereo unspecified)	-4.54%
COc1ccc(C(=O)Nc2cc(C)ccc2NC(=O)COc2ccccc2)cc1	44.4% (active)
CCCC(C)NC(=O)C1CCN(C(=O)C2CC(=O)N(c3ccc(C)cc3)C2)CC1 (stereo unspecified)	33% (active)
COc1ccc(Cc2nnc(NC(=O)c3ccc(OC)cc3OC)s2)cc1	2.14%
